# In PubChem BioAssay AID652017 (The Scripps Research Institute Molecular Screening Center, 2013):
# Hit rate of the full screen: of about 370,000 compounds, about 3,800 (1%) were called active. The sample as a whole holds a higher share of actives than the screen did. Values without a mark were called inactive. Cut-off read from the data, not from the text of the source: active = activation above about 7.8%; inactive = the rest.
# Assay: SMARCA2 (BRM) function activators, primary screen, cell-based, luminescence, high throughput (AID 652017);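 note: 0% = vehicle wells and 100% = reference activator wells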
# Settings: MG213 cells, MMTV-luciferase reporter, dexamethasone, overnight; at 9.1 µM; active compounds read high
row,SMILES,activation
1,CC1CCN(c2ccc(C(=O)O)cc2NS(=O)(=O)c2ccc(Br)s2)CC1,0.67%
2,COc1cc(NC(=O)C2CCCN(S(=O)(=O)c3ccc(C(C)(C)C)cc3)C2)cc(OC)c1 (configuration not stated),2.08%
3,CC1CCN(c2ccc(-c3ccc(NC(=O)c4ccco4)cc3)nn2)CC1,3.83%
4,O=C(Nc1cccc([N+](=O)[O-])c1)c1ccc2c(c1)OCO2,8.1% (active)
5,CCCn1nc(C(=O)Nc2ccc3nc(C)sc3c2)c2ccccc2c1=O,11.4% (active)
6,CCN(CC)C(=O)CSc1nnc(-c2ccc(S(=O)(=O)NCc3ccccc3Cl)cc2)o1,-2.52%
7,O=C(CCl)NC1CCCCN(Cc2cccc(C(F)(F)F)c2)C1=O (configuration not stated),-2.12%
8,COc1ccccc1C1=Nc2cccc3cccc(c23)N1,8.11% (active)
9,COc1ccc(CNS(=O)(=O)c2ccc(NC(=O)N3CCCCC3)cc2)cc1,-3.18%
10,O=C(CCCCCn1c(=S)[nH]c2ccsc2c1=O)NC1CCCCC1,8.72% (active)
11,CC(C)c1ccc(NC(=S)NC2CC3C=CC2C3)cc1 (configuration not stated),8.66% (active)
12,Cc1cc(C(=O)NNC(=S)Nc2ccccc2C)cs1,8.64% (active)
13,O=C(Nc1ccc2c(c1)[C@@H]1C[C@@H](CC(=O)N3CCCCC3)O[C@@H](CO)[C@@H]1O2)NC1CCCCC1,-1.84%
14,COc1ccc(Cn2cc(CN3[C@@H](CC(C)C)COc4cc(Br)ccc4S3(=O)=O)nn2)cc1,0.39%
15,COCCNC(=O)c1ccccc1-c1nc(-c2ccccc2Cl)no1,3.36%
16,O=C(NCc1ccccc1Cl)C1CCCO1 (configuration not stated),-4.52%
17,Cc1c(C=O)n(C)n(-c2ccccc2)c1=O,1.03%
18,COc1ccc(C(=O)CSc2nnc(-c3cnccn3)n2-c2ccc(C)cc2)cc1,-2.56%
19,O=C(CCCCCN1C(=O)C2C3C=CC(C3)C2C1=O)Nc1ccccn1 (configuration not stated),-1.58%
20,O=C(NC1CCCC1)C1CSCCS(=O)(=O)N1Cc1ccccc1 (configuration not stated),-0.49%
21,CCc1ccc[n+](-c2nc([O-])sc2C=O)c1,8% (active)

row,SMILES,activation
1,N#Cc1ccc(OC[C@@H](O)CN2CCC(C(O)(c3ccccc3)c3ccccc3)CC2)c(F)c1,1.41%
2,O=C(OC12CCCN(C1)/C(=C/c1ccccc1)C2)c1ccco1 (configuration not stated),-4.02%
3,CN(CCO)c1cccc2c1S(=O)(=O)N(Cc1cn(Cc3ccc(C(F)(F)F)cc3)nn1)Cc1ccccc1O2,3.38%
4,COC(=O)c1ccc(CSc2nnc(N)s2)o1,-1.46%
5,O=C(N[C@H]1CC[C@H](CC(=O)N2CCCCC2)O[C@@H]1CO)c1cccc(F)c1,8.81% (active)
6,CCOC(=O)[C@@]12CCC3=C1N(CCC3)C(=O)[C@H](CC(=O)N1CCN(C(=O)c3ccco3)CC1)C2,-0.99%
7,COC(=O)[C@]12C[C@H](CC(=O)NCc3ccccc3)C(=O)N(CCc3ccc(OC)c(OC)c3)C1=C[C@H](C(C)(C)C)O[C@@H]2C,-3.03%
8,COc1cc(CN2CCC(C(N)=O)CC2)ccc1OCc1ccccc1,10.4% (active)
9,O=C(Nc1ccc(Br)cc1)OCCN1C(=O)CCC12CCC(c1ccccc1)CC2 (configuration not stated),-0.9%
10,COc1cc(NC(=O)C2=C(C)OCCS2)c(Cl)cc1C(=O)NCCCN1CCCC(C)C1 (configuration not stated),-0.17%
11,O=C(NCc1cccs1)C1CCCN(S(=O)(=O)c2ccc([N+](=O)[O-])cc2)C1 (configuration not stated),0.22%
12,COC(=O)c1cc(S(=O)(=O)N2CCN(C(=O)C3CCCO3)CC2)cn1C (configuration not stated),-1.22%
13,COc1ccc(C(CNC(=O)c2ccc(S(=O)(=O)Nc3ccccc3F)cc2)N(C)C)cc1 (configuration not stated),8.4% (active)
14,Clc1ccc(C(Cn2ccnc2)OCc2ccsc2Cl)c(Cl)c1 (configuration not stated),-7.85%
15,COc1nc(N=C(N)N)nc2c(C)cccc12,5.28%
16,Cc1cc(OC(=O)c2ccccc2)c([N+](=O)[O-])c(=O)[nH]1,7.86% (active)
17,COc1ccc(S(=O)(=O)N2CCOCC2)cc1NC(=O)Cc1coc2cc(C)ccc12,-0.89%
18,O=C(Nc1ccc(NC(=O)c2cccs2)cn1)c1ccco1,9.66% (active)
19,Cc1cc(O)ccc1NC1=CC(=O)CC(C)(C)C1,-2.49%
20,COc1c(O)cc2oc(-c3ccc(O)c(O)c3)cc(=O)c2c1O,8.25% (active)
21,Cc1nc(N)sc1N=Nc1c(C)n(C)n(-c2ccccc2)c1=O,-4.59%

row,SMILES,activation
1,O=S1(=O)c2ccc(N3CCN(Cc4ccccc4F)CC3)cc2Oc2ccccc2CN1Cc1cn(Cc2ccc(Cl)cc2)nn1,4.05%
2,Cc1ccc(-n2c(SCC(=O)Nc3ccc(S(=O)(=O)Nc4nccs4)cc3)nnc2-c2ccccn2)cc1,-6.25%
3,O=C(CNC(=O)c1cc2c(s1)CCC2)Nc1ccccc1Br,3.62%
4,N#Cc1c(/N=C/N2CCCC2)oc(-c2ccccc2)c1-c1ccccc1,1.32%
5,COC(=O)[C@]12C[C@H](CC(=O)NCc3cccc4ccccc34)C(=O)N(CCc3ccc(OC)c(OC)c3)C1=C[C@H](C1CCCC1)O[C@@H]2C,-1.03%
6,Cc1nc2ccccc2nc(=O)c1NNc1ccc([N+](=O)[O-])cc1,2.04%
7,COc1ccc(C(CNC(=O)c2ccc(NS(=O)(=O)c3ccc(F)c(C)c3)cc2)N(C)C)cc1 (configuration not stated),-1.05%
8,O=S1(=O)c2c(NCc3ccco3)cccc2Oc2ccccc2CN1Cc1cn(Cc2cccc(C(F)(F)F)c2)nn1,-3.67%
9,COc1ccccc1C1=CC(=O)CCC1,1.01%
10,CCCCN(C)Cc1c(C)[nH]c2ccc(Cl)cc2c1=O,-3.5%
11,CCOC(=O)C1C(c2ccc(O)cc2)NC(=O)NC1(O)C(F)(F)F (configuration not stated),-2.11%
12,C[C@H](CO)N1C[C@H](C)[C@@H](CN(C)S(=O)(=O)c2ccc(F)cc2)Oc2ccc(NC(=O)CCC(F)(F)F)cc2C1=O,1.28%
13,COc1ccc(-c2cc3ncccc3cn2)cc1,8.94% (active)
14,O=C(CSc1nc2c(c(=O)[nH]1)CCCC2)N1CCCCC1,-4.24%
15,COc1ccc2c(C(C)c3ccc(N)cc3)cn(C)c2c1 (configuration not stated),-3.82%
16,O=C(Nc1ccc(OC(F)(F)F)cc1)c1ccc2c(c1)no[n+]2[O-],-7.81%
17,COCC(=O)N1CCCC(C(=O)c2ccc(C(F)(F)F)cc2)C1 (configuration not stated),-2.48%
18,COc1cc(NC(=S)N2CCCC(C)C2)cc(OC)c1OC (configuration not stated),3.14%
19,CCOc1ccc(C(=O)Nc2nccs2)cc1[N+](=O)[O-],5.63%
20,O=C(NC1CCC1)c1ccc(C#CC2CC2)cn1,1.34%
